A short description of assay [1]: rapamycin-like changes in RPL19A-GFP expression – cell-based, S. cerevisiae, multiplex flow cytometry, primary screen (AID 1862; in the data active = percent of DMSO control GFP below about 86%;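 note: lower values mimic rapamycin by blocking the RPL19A rise seen in DMSO cells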). Conditions: S. cerevisiae RPL19A-GFP strain, flow cytometry fluorescence, 3 h; at 10 µM; stronger effect = lower value.
Assay [2] is described as follows: TOR pathway GLN3 branch reporter MEP2-GFP changes – S. cerevisiae, multiplex flow cytometry, primary screen (AID 1867;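 active = GFP response, as percent of the DMSO control, above the screen-wide mean plus 3 SD, about 139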;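 note: median GFP channel fluorescence of barcode-gated MEP2-GFP cells measured by flow cytometry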). Conditions: S. cerevisiae MEP2-GFP strain, 3 h, at 10 µM, stronger effect = higher value, 100% means same as DMSO wells.
A short description of assay [3]: TOR pathway RTG branch CIT2 reporter changes – S. cerevisiae, GFP fusion, multiplex flow cytometry, primary screen (AID 1870;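 active = percent response above a set limit, the screen-wide mean plus 3 SD, cut at about 130% in these data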;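 note: barcoded CIT2-GFP strain pooled with four other GFP strains with rapamycin as positive control; median GFP fluorescence per well over plate mean of DMSO wells so 100% = DMSO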). Particulars: S. cerevisiae CIT2-GFP expression, 3 h, at 10 µM, stronger effect = higher value. (In general: Flow cytometry measures light scatter and fluorescence of single cells or particles in a stream.)
Assay [4] in a line: TOR pathway LAP4-GFP level changes – S. cerevisiae, multiplex flow cytometry, primary screen (AID 1873;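 active = GFP signal, as percent of the solvent control, above the screen mean plus 3 SD, about 149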). Conditions: S. cerevisiae LAP4-GFP expression, 3 h, at 10 µM, stronger effect = higher value.
Assay [5] is described as follows: yeast AGP1-GFP level changes, GLN3 branch – cell-based, multiplex flow cytometry, S. cerevisiae, primary screen (AID 1887;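 active = GFP signal above the screen-wide mean plus 3 SD, that is over about 124.5% of the solvent control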;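 note: AGP1-GFP fusion strain of S. cerevisiae within a five-strain barcoded multiplex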). Conditions: 3 h, at 10 µM, stronger effect = higher value.
Assay [6] can be described thus: reduced mouse 2C T cell binding to pMHC/ICAM-1 vesicles – MLPCN validation set, flow cytometry, LFA-1/ICAM-1 modulator project, pilot screen (AID 2523;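 active = response below a set limit, under 55% cells CD8-positive and vesicle-bound, and CD8 cells' 90th-percentile brightness under 279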;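 for vesicle binding response: mean PE anti-B7-1 fluorescence of CD8+ cells relative to row control; 100% = QL9-loaded vesicles with DMSO vehicle in the same plate row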). Conditions: 2C mouse CD8+ T cells, at 7 µM, stronger effect = lower value; double positive events: measured here: CD8+/vesicle+ event percentage.
The target of assay [7] is Integrin beta-1 (Homo sapiens) + Integrin alpha-4 (Homo sapiens) (UniProt P13612+P05556). In words: alpha4beta1 integrin LIBS antibody binding reduction – U937 cells, HUTS-21 mAb, flow cytometry, validation set, VLA-4 allosteric modulator project, pilot screen (AID 2674;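 active = inhibition above 50%, about 3 SD of the validation set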;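 note: antibody binding induced by the VLA-4 ligand LDV present at three times its Kd; 0% = LDV ligand with antibody and no compound and 100% = antibody without LDV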). Conditions: HUTS-21 LIBS mAb binding, at 6.7 µM, stronger effect = higher value, binding induced by LDV ligand.
Chain of Integrin beta-1 (Homo sapiens) + Integrin alpha-4 (Homo sapiens) (P05556 whole entry, looked up): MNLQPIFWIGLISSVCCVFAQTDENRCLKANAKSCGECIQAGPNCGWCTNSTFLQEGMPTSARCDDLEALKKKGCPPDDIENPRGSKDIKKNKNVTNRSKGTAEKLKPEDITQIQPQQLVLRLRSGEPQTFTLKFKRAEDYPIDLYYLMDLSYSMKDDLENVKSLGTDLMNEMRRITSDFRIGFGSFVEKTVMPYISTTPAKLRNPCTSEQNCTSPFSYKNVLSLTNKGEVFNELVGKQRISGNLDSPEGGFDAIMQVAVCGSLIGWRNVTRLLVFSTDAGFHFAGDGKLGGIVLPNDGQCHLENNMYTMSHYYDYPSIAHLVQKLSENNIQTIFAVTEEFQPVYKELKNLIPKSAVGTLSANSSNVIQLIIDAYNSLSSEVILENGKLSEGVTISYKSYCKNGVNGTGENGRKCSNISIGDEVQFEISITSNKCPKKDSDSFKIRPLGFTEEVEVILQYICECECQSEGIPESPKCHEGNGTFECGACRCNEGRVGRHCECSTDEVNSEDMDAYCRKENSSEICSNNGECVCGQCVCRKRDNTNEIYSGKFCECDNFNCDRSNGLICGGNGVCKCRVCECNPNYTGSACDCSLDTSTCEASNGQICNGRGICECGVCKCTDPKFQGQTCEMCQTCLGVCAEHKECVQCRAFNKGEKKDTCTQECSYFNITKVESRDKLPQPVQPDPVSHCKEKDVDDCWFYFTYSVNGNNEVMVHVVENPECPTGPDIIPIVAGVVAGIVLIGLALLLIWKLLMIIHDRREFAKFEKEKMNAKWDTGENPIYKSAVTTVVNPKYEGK
Chain of Integrin beta-1 (Homo sapiens) + Integrin alpha-4 (Homo sapiens) (P13612 whole entry, looked up): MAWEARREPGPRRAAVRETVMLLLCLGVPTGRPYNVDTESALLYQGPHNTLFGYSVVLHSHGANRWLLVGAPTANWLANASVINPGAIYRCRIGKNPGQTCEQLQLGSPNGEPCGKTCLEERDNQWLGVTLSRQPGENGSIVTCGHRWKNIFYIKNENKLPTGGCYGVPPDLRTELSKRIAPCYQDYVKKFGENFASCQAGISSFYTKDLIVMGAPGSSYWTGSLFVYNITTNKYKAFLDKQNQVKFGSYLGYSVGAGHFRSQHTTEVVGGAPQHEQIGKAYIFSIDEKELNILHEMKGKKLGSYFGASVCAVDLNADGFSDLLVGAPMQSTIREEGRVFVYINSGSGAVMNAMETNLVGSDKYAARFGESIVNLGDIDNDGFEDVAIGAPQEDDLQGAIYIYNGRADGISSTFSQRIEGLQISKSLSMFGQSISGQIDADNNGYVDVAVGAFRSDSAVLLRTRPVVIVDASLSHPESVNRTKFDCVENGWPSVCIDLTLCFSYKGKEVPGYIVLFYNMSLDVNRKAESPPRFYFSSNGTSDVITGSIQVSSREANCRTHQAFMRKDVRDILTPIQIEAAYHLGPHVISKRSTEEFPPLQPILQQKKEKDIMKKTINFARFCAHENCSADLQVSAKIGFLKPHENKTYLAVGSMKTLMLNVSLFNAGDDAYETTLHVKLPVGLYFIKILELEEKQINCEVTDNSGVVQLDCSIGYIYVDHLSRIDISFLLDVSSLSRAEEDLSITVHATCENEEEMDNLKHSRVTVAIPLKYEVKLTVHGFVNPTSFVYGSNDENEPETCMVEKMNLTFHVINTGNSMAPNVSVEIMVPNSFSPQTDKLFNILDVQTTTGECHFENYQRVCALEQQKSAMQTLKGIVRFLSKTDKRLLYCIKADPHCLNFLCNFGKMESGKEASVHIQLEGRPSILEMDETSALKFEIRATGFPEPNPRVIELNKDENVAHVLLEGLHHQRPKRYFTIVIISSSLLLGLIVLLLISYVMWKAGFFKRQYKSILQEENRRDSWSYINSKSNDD

The nature of assay [8]: calorie-restriction mimetic ROS inhibitors, yeast – validation compound set, pilot screen (AID 2706;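 active = superoxide response below 65% of plate, a cut near 3 SD across the whole screen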;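 note: yeast exposed to compound for one week at 30 degrees C before staining; 100% = mean of all compound wells on the same plate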). Particulars: S. cerevisiae aging, superoxide DHE fluorescence; at 10 µM; stronger effect = lower value.
The target of assay [9] is Beta-adrenergic receptor kinase 1 (Homo sapiens) (UniProt P25098). In words: GRK2 binders displacing RNA aptamer, biochemical, validation, human GRK2, bead flow cytometry (AID 488806;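 active = aptamer binding inhibition above 30%, about 3 SD of noise from non-fluorescent compounds; inactive = inhibition at or below 30%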). Particulars: bead-bound GRK2, FAM-aptamer displacement, at 10 µM, stronger effect = higher value.
Chain of Beta-adrenergic receptor kinase 1 (Homo sapiens) (P25098 whole entry, looked up): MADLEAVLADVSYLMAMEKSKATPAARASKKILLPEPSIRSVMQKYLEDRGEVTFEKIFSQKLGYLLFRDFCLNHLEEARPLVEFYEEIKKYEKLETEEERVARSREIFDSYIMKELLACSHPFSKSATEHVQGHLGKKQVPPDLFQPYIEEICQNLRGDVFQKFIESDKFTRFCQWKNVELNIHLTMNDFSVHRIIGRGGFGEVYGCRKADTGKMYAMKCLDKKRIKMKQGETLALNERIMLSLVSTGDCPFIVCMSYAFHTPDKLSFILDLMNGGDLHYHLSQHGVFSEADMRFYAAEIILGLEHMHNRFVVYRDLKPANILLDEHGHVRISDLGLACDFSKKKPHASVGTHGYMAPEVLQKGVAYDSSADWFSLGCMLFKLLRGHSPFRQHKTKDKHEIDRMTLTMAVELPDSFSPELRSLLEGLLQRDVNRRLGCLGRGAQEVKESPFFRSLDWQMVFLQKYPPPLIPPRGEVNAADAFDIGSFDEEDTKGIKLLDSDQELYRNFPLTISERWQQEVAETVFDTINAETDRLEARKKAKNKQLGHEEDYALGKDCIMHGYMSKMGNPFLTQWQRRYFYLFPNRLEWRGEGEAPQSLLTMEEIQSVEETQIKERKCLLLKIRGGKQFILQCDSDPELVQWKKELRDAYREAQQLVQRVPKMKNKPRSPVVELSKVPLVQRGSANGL
For assay [10], the target named is Beta-2 adrenergic receptor (Homo sapiens) (UniProt P07550). Put plainly: agonist-induced loss of surface beta2AR – cell-based, FAP fluorogen, flow cytometry, validation set, pilot screen (AID 504459;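 active = percent response above 42, roughly 3 SD of non-fluorescent test compounds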;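 note: agonist-driven loss of surface beta2AR via internalization measured by FAP dye flow cytometry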). Particulars: Am2.2-beta2AR cells, at 10 µM, stronger effect = higher value.
Chain of Beta-2 adrenergic receptor (Homo sapiens) (P07550 whole entry, looked up): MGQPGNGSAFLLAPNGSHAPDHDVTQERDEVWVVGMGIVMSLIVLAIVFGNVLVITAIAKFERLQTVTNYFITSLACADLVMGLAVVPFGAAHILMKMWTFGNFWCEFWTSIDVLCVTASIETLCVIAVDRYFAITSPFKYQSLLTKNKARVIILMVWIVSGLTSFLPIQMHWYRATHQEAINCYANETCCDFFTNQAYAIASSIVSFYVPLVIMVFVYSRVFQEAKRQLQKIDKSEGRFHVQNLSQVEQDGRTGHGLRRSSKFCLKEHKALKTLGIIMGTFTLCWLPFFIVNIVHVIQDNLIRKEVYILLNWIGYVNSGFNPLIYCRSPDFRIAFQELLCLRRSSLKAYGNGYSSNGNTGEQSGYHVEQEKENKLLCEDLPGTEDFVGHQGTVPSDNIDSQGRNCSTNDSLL
Assay [11] has as its target AP-2 complex subunit beta (Homo sapiens) (UniProt P63010). Put plainly: beta-arrestin/AP2 interaction blockers – biochemical, validation set, GST-AP2 beads, flow cytometry, pilot screen (AID 504541;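 active = inhibition above 54%, about 3 SD of non-fluorescent compounds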;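 note: AP2 carries R879A mutation and is captured from E. coli lysate; bead-bound FITC arrestin peptide fluorescence measuring arrestin peptide binding to AP2; 0% = DMSO wells and 100% = excess unlabeled arrestin peptide control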). Particulars: FITC arrestin peptide, at 10 µM, stronger effect = higher value, AP2 beta2 appendage fragment, R879A mutant.
The nature of assay [12]: cytosolic pH regulators acting via V-ATPase – S. cerevisiae, pHLuorin, HTS validation (AID 504600; in the data active = response above about 15%;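 note: plate controls were DMSO for no effect and reference compound for full effect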). Particulars: V-ATPase proton transport, at 10 µM, stronger effect = higher value.
Assay [13] concerns anti-desmoglein-3 scFv antibody binding to human DSG3. Put plainly: blockers of pathogenic pemphigus antibody–desmoglein-3 binding – biochemical, validation compound set, bead-based, flow cytometry, pilot screen (AID 588368;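 active = binding below the plate cutoff, the plate median minus 3 SD, with a reading above zero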;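 note: signal is the median channel fluorescence of bead-bound GFP antibody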). Particulars: Protein G beads, DSG3-Fc, scFv-GFP binding, at 10 µM, stronger effect = lower value.
Assay [14] in a line: Nile Red efflux blockade in pump-expressing yeast – validation compound set, multiplex, phenotypic, pilot screen (AID 588506;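 active = efflux inhibition above 0.42, the validation set average plus 4 SD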;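 note: Nile Red retained in cells so higher fluorescence means more efflux inhibition; 0 = negative control wells and 1 = enniatin B 25 µM full block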). Conditions: S. cerevisiae pump-expressing triplex, Nile Red efflux flow cytometry; at 10 µM; stronger effect = higher value; the pumps come from Candida albicans.
Assay [15] concerns the target ATP-binding cassette sub-family B member 6 (Homo sapiens) (UniProt Q9NP58). In words: blockers of ABCB6-driven porphyrin uptake – K562-ABCB6 cells, flow cytometry, validation set, pilot screen (AID 588550).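 Note: 0% = DMSO wells and 100% = benzethonium chloride 70 µM positive control.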 Particulars: K562-ABCB6 porphyrin accumulation, 1 h, at 10 µM, stronger effect = higher value.
Assay [16] can be described thus: AML differentiation inducers, ER-HoxA9 marrow cells – cell-based, GFP/MAC1 double positive, flow cytometry, validation set, primary screen (AID 588685;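 active = differentiation response of at least 50%, scaled between solvent and reference control, from cells with both markers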;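 note: compound exposure lasts four days before antibody staining and flow analysis; 0% = DMSO wells and 100% = 5 µM fulvestrant positive control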). Conditions: stronger effect = higher value, normalized: vehicle 0, fulvestrant 100.

The values that follow come from PubChem BioAssay.

Molecules are shown by their SMILES. Records with an inconclusive call do not appear. The source made the active and inactive calls.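 Rule for the calls, unless noted: active = inhibition above the screen-wide mean plus 3 SD, about 51%; inactive = the rest.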

Chain of AP-2 complex subunit beta (Homo sapiens) (P63010 whole entry, looked up, the tested form may be a part, one chain of several): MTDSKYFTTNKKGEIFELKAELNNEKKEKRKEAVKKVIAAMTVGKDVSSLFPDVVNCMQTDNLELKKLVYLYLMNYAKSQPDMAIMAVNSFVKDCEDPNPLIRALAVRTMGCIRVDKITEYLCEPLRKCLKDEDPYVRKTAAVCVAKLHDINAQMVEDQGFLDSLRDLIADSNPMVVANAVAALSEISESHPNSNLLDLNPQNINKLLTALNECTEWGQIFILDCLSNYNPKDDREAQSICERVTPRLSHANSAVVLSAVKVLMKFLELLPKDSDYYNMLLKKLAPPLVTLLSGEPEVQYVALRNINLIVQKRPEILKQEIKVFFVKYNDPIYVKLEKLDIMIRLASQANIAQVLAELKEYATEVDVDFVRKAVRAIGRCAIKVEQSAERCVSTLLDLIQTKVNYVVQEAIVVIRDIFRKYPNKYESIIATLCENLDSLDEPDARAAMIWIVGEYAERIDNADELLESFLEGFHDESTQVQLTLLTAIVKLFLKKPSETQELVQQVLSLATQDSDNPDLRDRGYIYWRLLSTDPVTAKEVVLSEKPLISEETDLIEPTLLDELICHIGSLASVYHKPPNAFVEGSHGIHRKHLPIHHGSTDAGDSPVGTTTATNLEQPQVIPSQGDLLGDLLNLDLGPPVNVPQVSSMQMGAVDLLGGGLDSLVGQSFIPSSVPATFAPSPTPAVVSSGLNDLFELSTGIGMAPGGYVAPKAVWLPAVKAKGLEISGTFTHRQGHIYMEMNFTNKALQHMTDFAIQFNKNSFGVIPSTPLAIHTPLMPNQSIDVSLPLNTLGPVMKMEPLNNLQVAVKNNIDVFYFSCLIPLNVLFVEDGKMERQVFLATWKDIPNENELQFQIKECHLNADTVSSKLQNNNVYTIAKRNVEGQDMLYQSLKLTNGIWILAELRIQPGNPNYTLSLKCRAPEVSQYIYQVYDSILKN
Chain of ATP-binding cassette sub-family B member 6 (Homo sapiens) (Q9NP58 whole entry, looked up): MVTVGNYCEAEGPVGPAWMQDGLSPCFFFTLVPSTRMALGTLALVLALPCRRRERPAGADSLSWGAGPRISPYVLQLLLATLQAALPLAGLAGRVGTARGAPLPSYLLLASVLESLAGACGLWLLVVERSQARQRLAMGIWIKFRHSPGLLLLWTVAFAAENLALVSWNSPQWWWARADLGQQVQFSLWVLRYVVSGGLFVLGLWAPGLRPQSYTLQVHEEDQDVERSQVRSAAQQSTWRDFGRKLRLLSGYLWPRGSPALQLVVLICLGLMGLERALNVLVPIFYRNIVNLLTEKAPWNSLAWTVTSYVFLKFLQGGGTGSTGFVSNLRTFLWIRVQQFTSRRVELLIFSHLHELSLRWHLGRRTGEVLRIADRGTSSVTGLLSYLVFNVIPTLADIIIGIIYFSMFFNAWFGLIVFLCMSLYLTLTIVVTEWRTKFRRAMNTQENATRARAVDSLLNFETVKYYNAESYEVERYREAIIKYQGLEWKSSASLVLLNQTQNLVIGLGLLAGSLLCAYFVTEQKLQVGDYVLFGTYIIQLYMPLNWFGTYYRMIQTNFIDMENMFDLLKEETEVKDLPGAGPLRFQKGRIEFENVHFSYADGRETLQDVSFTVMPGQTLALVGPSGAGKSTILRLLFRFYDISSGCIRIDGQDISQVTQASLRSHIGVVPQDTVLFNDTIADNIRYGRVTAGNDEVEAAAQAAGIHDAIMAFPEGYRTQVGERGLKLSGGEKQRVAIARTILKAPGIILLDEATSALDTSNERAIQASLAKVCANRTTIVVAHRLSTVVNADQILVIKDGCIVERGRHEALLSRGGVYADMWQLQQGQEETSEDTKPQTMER

As a reminder, the inhibition is the relative decrease from the control value, in per cent. `COC(=O)c1ccc(OCCCCN2CC(C)OC(C)C2)cc1` (configuration not stated): the percent of DMSO control GFP in [1] was 104% (inactive). For the same compound, the GFP response vs DMSO in assay [2] is 99.7% (inactive); in assay [4], 95.9% (inactive). In addition, the percent response of DMSO control in assay [3] is 105% (inactive). For the same compound, in [5], the GFP response, % of DMSO was 102% (inactive). Besides, the double positive events in assay [6] is 63.1%. In addition, in assay [6], the vesicle binding response is 228% (inactive). In addition, the inhibition was -3.77% (inactive) in assay [7], -5.73% (inactive) in assay [11] and 5% (inactive) in assay [15]. Also, the superoxide response (% of plate) in assay [8] is 106% (inactive). The aptamer binding inhibition in assay [9] was 0% (inactive). The response in assay [10] was 2.87% (inactive); in [12], 2.09% (inactive). In addition, in assay [13], the binding (% of control) was 98.3% (inactive). Moreover, the efflux inhibition (fraction of control) in assay [14] was 0.39 (inactive). In addition, in [16], the differentiation response is -11.9% (inactive).
In the case of `COc1ccccc1OCC(O)COC(N)=O` (configuration not stated), the percent of DMSO control GFP in assay [1] was 93.3% (inactive). Also, the GFP response vs DMSO in [2] is 131% (inactive); in [4], 82% (inactive). Also, the percent response of DMSO control in [3] is 97.9% (inactive). Further, the GFP response, % of DMSO in assay [5] is 84.5% (inactive). In [6], this compound yielded a double positive events of 62.5%. Further, the vesicle binding response in [6] is 133% (inactive). The figures for the inhibition in [7], in assay [11] and in assay [15] were 11.3% (inactive), -1.32% (inactive) and 9% (inactive), respectively. Besides, the superoxide response (% of plate) in assay [8] is 101% (inactive). For the same compound, the aptamer binding inhibition in assay [9] is 1% (inactive). In addition, the response is 1.55% (inactive) in [10] and -1.8% (inactive) in assay [12]. The binding (% of control) in assay [13] is 101% (inactive). Besides, the efflux inhibition (fraction of control) in [14] is 0.01 (inactive). For the same compound, the differentiation response in assay [16] was 3.28% (inactive).
Turning to `O=C1C(O)CC2c3ccccc3CC3(CCCC3)N12` (configuration not stated), the percent of DMSO control GFP in [1] was 100% (inactive). The GFP response vs DMSO was 104% (inactive) in assay [2] and 114% (inactive) in assay [4]. Besides, the percent response of DMSO control in assay [3] was 105% (inactive). The GFP response, % of DMSO in [5] is 100% (inactive). The compound also had a double positive events in assay [6] of 61.4%. Besides, in assay [6], the vesicle binding response is 247% (inactive). Also, the inhibition is -0.43% (inactive) in assay [7], -6.78% (inactive) in assay [11] and -110% (inactive) in assay [15]. In assay [8], the superoxide response (% of plate) was 106% (inactive). Besides, in [9], the aptamer binding inhibition is 1% (inactive). Moreover, the response was 48% (active) in assay [10] and 0.88% (inactive) in [12]. In [13], the binding (% of control) was 99.9% (inactive). Further, the efflux inhibition (fraction of control) in [14] is 0.08 (inactive). Moreover, the differentiation response in assay [16] is -18.4% (inactive).
For `COCC(C)NC(=O)c1ccc(CN2CCc3ccccc3C2)cc1` (configuration not stated), the percent of DMSO control GFP in assay [1] was 97.3% (inactive). Besides, the values for the GFP response vs DMSO in assay [2] and in assay [4] were 108% (inactive) and 120% (inactive), respectively. Further, the percent response of DMSO control in [3] is 103% (inactive). For the same compound, in assay [5], the GFP response, % of DMSO is 92.6% (inactive). In addition, the double positive events in assay [6] turned out to be 60.9%. Further, the vesicle binding response in assay [6] was 257% (inactive). Further, the figures for the inhibition in assay [7], in [11] and in [15] were -12.7% (inactive), 53.4% (inactive) and 2% (inactive), respectively. The superoxide response (% of plate) in [8] was 103% (inactive). The aptamer binding inhibition in assay [9] is -9% (inactive). Besides, the response in assay [10] is -5.78% (inactive); in assay [12], -6.18% (inactive). Besides, the binding (% of control) in assay [13] is 195% (inactive). In assay [14], the efflux inhibition (fraction of control) is -0.1 (inactive). Besides, the differentiation response in assay [16] is 16.8% (inactive).
Consider `CC(=O)Nc1ccc(CN2CCN(C3CCCCC3)C(CCO)C2)cc1` (configuration not stated), for which, in [1], the percent of DMSO control GFP is 102% (inactive). In addition, the values for the GFP response vs DMSO in assay [2] and in assay [4] were 104% (inactive) and 114% (inactive), respectively. Also, in [3], the percent response of DMSO control was 101% (inactive). Moreover, the GFP response, % of DMSO in assay [5] is 120% (inactive). In assay [6], this compound showed a double positive events of 62.8%. In assay [6], the vesicle binding response was 172% (inactive). Moreover, the inhibition in [7] is -0.27% (inactive); in assay [11], -3.58% (inactive); in assay [15], 2% (inactive). Further, in [8], the superoxide response (% of plate) was 102% (inactive). Also, the aptamer binding inhibition in assay [9] is 0% (inactive). Further, the response in assay [10] is -18.9% (inactive); in assay [12], -1.9% (inactive). Further, the binding (% of control) in assay [13] was 111% (inactive). In [14], the efflux inhibition (fraction of control) was 0.12 (inactive). Also, in [16], the differentiation response is -10.9% (inactive).
For `COc1cc(C2C(C(C)=O)=C(O)C(=O)N2c2ccc(C)cc2)ccc1O` (configuration not stated), the percent of DMSO control GFP in assay [1] is 100% (inactive). Further, the figures for the GFP response vs DMSO in [2] and in assay [4] were 104% (inactive) and 97.3% (inactive), respectively. In addition, the percent response of DMSO control in [3] was 100% (inactive). In addition, the GFP response, % of DMSO in assay [5] was 97.5% (inactive). Also, the double positive events in assay [6] came out at 57.9%. Further, the vesicle binding response in assay [6] is 75.1% (inactive). The inhibition is -16% (inactive) in assay [7], 51.5% (inactive) in assay [11] and -2% (inactive) in assay [15]. In [8], the superoxide response (% of plate) was 107% (inactive). Besides, the aptamer binding inhibition in [9] was 3% (inactive). The response was -1.25% (inactive) in [10] and -8.34% (inactive) in [12]. Besides, in assay [13], the binding (% of control) is 95.1% (inactive). Further, in assay [14], the efflux inhibition (fraction of control) was -0.17 (inactive). In addition, in [16], the differentiation response was 17.8% (inactive).
